Experimental data as given in PubChem BioAssay (Tox21).
Records with an inconclusive call do not appear. The source made the active and inactive calls. Unless noted, the call rests on the fitted dose curve; in most records, active means well fitted curve in the direction sought with a large enough effect in the repeat runs; inconclusive means weak or mixed curves; inactive means no such curve, though single readings can be large; an effect the other way counts as inactive or inconclusive.

Key:
[1] = biological target: Retinoic acid receptor RXR-alpha (Homo sapiens) (UniProt P19793); assay: qHTS assay to identify small molecule agonists of the RXR signaling pathway (AID 1159527; calls by dose curve; further: nearly all actives have a fitted effect of over 35% in size)
Chain of Retinoic acid receptor RXR-alpha (Homo sapiens) (P19793 whole entry, looked up): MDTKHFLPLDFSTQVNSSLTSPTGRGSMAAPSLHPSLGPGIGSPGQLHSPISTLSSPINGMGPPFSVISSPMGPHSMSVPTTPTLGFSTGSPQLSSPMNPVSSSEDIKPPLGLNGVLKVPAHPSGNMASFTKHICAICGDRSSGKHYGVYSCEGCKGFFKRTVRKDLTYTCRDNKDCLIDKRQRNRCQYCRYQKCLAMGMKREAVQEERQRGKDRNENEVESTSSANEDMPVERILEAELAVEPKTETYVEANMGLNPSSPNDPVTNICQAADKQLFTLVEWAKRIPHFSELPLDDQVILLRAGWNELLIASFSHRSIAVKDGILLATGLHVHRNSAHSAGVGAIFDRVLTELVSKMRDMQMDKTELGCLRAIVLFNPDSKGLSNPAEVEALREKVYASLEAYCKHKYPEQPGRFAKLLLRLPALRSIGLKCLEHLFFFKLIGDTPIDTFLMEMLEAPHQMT
In short: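 GeneBLAzer RXR-alpha-UAS-bla HEK 293T cells in 2% charcoal-stripped FBS medium were exposed to compounds for 16 hr at 37 C in agonist mode. Beta-lactamase reporter read as 460/530 nm FRET ratio after 2 hr substrate loading.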

[2] = qHTS assay to identify small molecule agonists of the RXR signaling pathway - cell viability counter screen (AID 1159529); further: series mostly up to about 77 µM; nearly all actives have a fitted effect of over 50% in size
In short: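 RXR-alpha-UAS-bla HEK 293T cells in medium with 2% charcoal-stripped FBS were pre-incubated 5 hr, then compound-treated 16 hr at 37 C. Viability was read by CellTiter-Glo luminescence in the same wells as the beta-lactamase assay, with tetraoctyl ammonium bromide as positive control.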

[3] = qHTS assay to identify small molecule antagonists of the estrogen related receptor (ERR) signaling pathway from Tox21 library - cell viability counter screen (AID 1224834); further: nearly all actives have a fitted effect of over 30% in size
In short: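 ERR reporter cells, 2,000 per well, rested 6 h, then exposed to compound in DMSO for 17.5 hours at 37 C. Viability read as fluorescence after 30 min with CellTiter-Fluor.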

[4] = qHTS assay to identify small molecule agonists of the constitutive androstane receptor (CAR) signaling pathway - cell viability counter screen (AID 1224836); further: series mostly up to about 92 µM; nearly all actives have a fitted effect of over 45% in size
In short: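 HepG2 cells stably carrying hCAR and a CYP2B6-2.2kb reporter; 15-concentration compounds plus PK11195 (final 0.75 uM), 23 hr at 37 C/5% CO2. Viability read by CellTiter-Fluor fluorescence.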

[5] = qHTS assay to identify small molecule antagonists of the constitutive androstane receptor (CAR) signaling pathway - cell viability counter screen (AID 1224837); further: series mostly up to about 92 µM; nearly all actives have a fitted effect of over 45% in size
In short: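 HepG2 cells stably carrying hCAR and CYP2B6-2.2kb reporter, stimulated with 50 nM CITCO and compounds at 15 concentrations for 23 h at 37 C. Viability measured by CellTiter-Fluor fluorescence.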

[6] = biological target: Nuclear receptor subfamily 1 group I member 3 (Homo sapiens) (UniProt Q14994); assay: qHTS assay to identify small molecule antagonists of the constitutive androstane receptor (CAR) signaling pathway (AID 1224838); further: nearly all actives have a fitted effect of over 40% in size
Chain of Nuclear receptor subfamily 1 group I member 3 (Homo sapiens) (Q14994 whole entry, looked up): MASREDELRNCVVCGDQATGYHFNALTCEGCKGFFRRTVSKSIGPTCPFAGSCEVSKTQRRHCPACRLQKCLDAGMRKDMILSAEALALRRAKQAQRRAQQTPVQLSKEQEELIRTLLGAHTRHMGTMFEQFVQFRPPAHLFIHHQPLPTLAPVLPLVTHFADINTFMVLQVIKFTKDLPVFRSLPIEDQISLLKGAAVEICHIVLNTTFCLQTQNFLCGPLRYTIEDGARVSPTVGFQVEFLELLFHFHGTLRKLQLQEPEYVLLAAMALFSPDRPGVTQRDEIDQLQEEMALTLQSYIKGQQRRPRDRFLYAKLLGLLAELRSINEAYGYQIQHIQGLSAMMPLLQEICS
In short: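 HepG2 cells stably carrying hCAR and a CYP2B6-2.2kb luciferase reporter, seeded 4 hrs before compound (15 concentrations). Stimulated with 50 nM CITCO for 24 hr at 37 C. ONE-Glo luminescence read after 30 min at room temperature.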

[7] = qHTS assay to identify small molecule antagonists of the estrogen related receptor signaling pathway with the pleiotropic PPARgamma coactivator (PGC) from Tox21 10K library - cell viability counter screen (AID 1224840; active means well fitted cell-killing curve with a large enough effect in the repeat runs, not every such curve was filed as active; further: nearly all actives have a fitted effect of over 40% in size)
In short: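 PGC/ERR cells (2,000/well) plated 6 h, then compound-treated for 17.5 h at 37 C. Viability measured by CellTiter-Fluor fluorescence after 30 min at 37 C, multiplexed with the pathway assay.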

[8] = qHTS assay to identify small molecule antagonists of the estrogen related receptor signaling pathway with the pleiotropic PPARgamma coactivator (PGC) from Tox21 10K library (AID 1224841; call rule not given here; further: series mostly up to about 92 µM; actives are mostly falling curves and most rising ones were filed inactive; nearly all actives have a fitted effect of over 50% in size)
In short: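 PGC/ERR cell line, 2,000 cells/well, pre-incubated 6 hours at 37 C, then exposed to compounds for 18 hours at 37 C; luciferase read with One-Glo luminescence after 30 min at room temperature.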

[9] = qHTS assay to identify small molecule agonists of the estrogen related receptor signaling pathway with the pleiotropic PPARgamma coactivator (PGC) from Tox21 10K library (AID 1224842); further: nearly all actives have a fitted effect of over 15% in size
In short: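 Luminescence from One-Glo (30 min, room temperature) measured after PGC/ERR cells had 18 h at 37 C with pinned compound (23 nL in DMSO). Cells had been seeded at 2,000 per well and pre-incubated 6 h.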

[10] = biological target: Thyrotropin receptor (Homo sapiens) (UniProt P16473); assay: qHTS assay to identify small molecule agonists of the thyroid stimulating hormone receptor (TSHR) signaling pathway (AID 1224843; calls by dose curve; further: nearly all actives have a fitted effect of over 45% in size)
Chain of Thyrotropin receptor (Homo sapiens) (P16473 whole entry, looked up): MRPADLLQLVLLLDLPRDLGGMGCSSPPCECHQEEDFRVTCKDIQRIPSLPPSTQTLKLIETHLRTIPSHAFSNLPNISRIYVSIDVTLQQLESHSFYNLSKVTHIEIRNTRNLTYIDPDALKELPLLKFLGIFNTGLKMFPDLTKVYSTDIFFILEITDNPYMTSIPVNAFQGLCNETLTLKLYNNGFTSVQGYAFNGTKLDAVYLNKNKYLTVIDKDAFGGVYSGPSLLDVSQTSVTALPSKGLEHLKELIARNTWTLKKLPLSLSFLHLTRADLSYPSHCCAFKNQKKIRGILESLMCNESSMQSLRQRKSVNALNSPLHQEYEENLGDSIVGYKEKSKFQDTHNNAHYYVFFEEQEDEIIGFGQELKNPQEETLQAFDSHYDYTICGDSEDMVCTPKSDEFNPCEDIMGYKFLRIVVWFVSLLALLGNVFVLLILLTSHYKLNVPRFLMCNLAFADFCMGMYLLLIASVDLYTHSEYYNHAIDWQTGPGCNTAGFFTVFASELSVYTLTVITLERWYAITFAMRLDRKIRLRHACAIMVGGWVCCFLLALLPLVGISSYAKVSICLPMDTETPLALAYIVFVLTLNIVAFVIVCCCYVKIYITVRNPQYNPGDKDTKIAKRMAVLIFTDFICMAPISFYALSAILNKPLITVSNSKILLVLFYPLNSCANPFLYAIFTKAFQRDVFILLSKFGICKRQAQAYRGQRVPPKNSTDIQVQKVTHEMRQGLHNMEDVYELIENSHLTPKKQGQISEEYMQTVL
In short: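 HEK293 cells stably bearing the thyrotropin receptor were plated at 800 cells/well and challenged with compound (30 min, RT). Accumulated cAMP was quantified via cAMP-d2 competing for cryptate-tagged antibody.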

[11] = qHTS assay to identify small molecule antagonists of the estrogen related receptor (ERR) signaling pathway - cell viability counter screen (AID 1224818); further: series mostly up to about 46 µM
In short: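 ERR cells, 2,000 per well, compound added after 6 h and incubated 17.5 h at 37 C. Viability read by CellTiter-Fluor fluorescence after a further 30 min at 37 C.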

[12] = qHTS assay to identify small molecule antagonists of the estrogen related receptor signaling pathway with the pleiotropic PPARgamma coactivator (PGC) cell viability counter screen (AID 1224822; further: series mostly up to about 46 µM)
In short: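 PGC/ERR cells rested 6 h, then compound-treated 17.5 h at 37 C. CellTiter-Fluor added for 30 min at 37 C, viability measured by fluorescence intensity.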

[13] = biological target: Luciferin 4-monooxygenase (Photinus pyralis) (UniProt P08659); assay: qHTS assay to identify small molecule inhibitors of firefly luciferase (AID 1224835); further: nearly all actives have a fitted effect of over 25% in size; further: potency means the concentration at half of the fitted maximal effect; on activity change, negative = inhibition: series mostly up to about 120 µM
Chain of Luciferin 4-monooxygenase (Photinus pyralis) (P08659 whole entry, looked up): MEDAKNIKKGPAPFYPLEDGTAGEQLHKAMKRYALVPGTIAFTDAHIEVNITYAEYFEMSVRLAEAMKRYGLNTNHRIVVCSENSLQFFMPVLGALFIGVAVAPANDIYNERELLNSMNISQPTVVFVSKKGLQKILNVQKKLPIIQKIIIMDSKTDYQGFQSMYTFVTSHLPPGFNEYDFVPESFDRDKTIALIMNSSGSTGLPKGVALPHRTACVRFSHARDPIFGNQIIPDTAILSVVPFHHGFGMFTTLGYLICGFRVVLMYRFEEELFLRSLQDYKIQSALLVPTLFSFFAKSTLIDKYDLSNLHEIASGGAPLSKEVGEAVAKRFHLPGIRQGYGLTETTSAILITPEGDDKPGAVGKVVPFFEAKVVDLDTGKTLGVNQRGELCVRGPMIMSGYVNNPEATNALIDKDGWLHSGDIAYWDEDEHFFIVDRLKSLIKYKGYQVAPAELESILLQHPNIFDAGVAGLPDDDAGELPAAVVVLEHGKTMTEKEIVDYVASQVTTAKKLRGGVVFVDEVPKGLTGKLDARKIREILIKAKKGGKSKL
In short: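 Inhibition of purified Photinus luciferase is measured by luminescence. Substrate levels (D-luciferin, ATP) sit at their KM values. Each compound is tested in a concentration series.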

[14] = qHTS assay to identify small molecule antagonists of the retinoic acid receptor (RAR) signaling pathway (AID 1159552; further: nearly all actives have a fitted effect of over 50% in size)
In short: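 Retinol signaling pathway inhibitors screened in C3RL4 RARE-luciferase reporter cells seeded overnight at 37 C, then compounds added with 1 uM (final) retinol as pathway substrate. After 6 hr at 37 C, luciferase luminescence read after 30 min at room temperature.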

[15] = biological target: Nuclear receptor subfamily 1 group I member 3 (Homo sapiens) (UniProt Q14994); assay: qHTS assay to identify small molecule agonists of the constitutive androstane receptor (CAR) signaling pathway (AID 1224839); further: nearly all actives have a fitted effect of over 15% in size; further: potency means the concentration at half of the fitted maximal effect; on activation: series mostly up to about 92 µM
In short: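 HepG2 cells stably co-transfected with hCAR and a CYP2B6-2.2kb luciferase reporter; compounds at 15 concentrations with 0.75 uM PK11195 present. After 24 hr at 37 C, luciferase read by ONE-Glo luminescence.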

[16] = qHTS assay to identify small molecule antagonists of the retinoid acid receptor (RAR) signaling pathway - cell viability counter screen (AID 1159551); further: nearly all actives have a fitted effect of over 35% in size
In short: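 C3RL4 RARE-luciferase cells, 1,000/well, incubated overnight, then dosed with compound plus 1 uM retinol (final). After 6 hr at 37 C, viability read by CellTiter-Glo ATP luminescence following 30 min at room temperature.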

[17] = qHTS assay to identify small molecule agonists of the retinoic acid receptor (RAR) signaling pathway (AID 1159553)
In short: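 C3RL4 RARE-luciferase cells were seeded at 1,000/well and grown overnight at 37 C, then exposed to compounds for 6 hr at 37 C, 5% CO2. Luciferase reagent was added and luminescence was read after 30 min at room temperature.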

[18] = qHTS assay to identify small molecule antagonists of the estrogen related receptor (ERR) signaling pathway (AID 1224819;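 further: luminescence from an ERR-driven luciferase reporter measured with One-Glo reagent; series mostly up to about 46 µM; nearly all actives have a fitted effect of over 50% in size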)
In short: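 ERR reporter cell line (NTP) plated at 2,000 cells/well, settled 6 h at 37C/5% CO2, then exposed to LOPAC compounds for 18 h at 37C. One-Glo luciferase luminescence read after 30 min at room temperature.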

[19] = system: estrogen-related receptor alpha (ERRalpha) with PGC-1alpha coactivator, human; assay: qHTS assay to identify small molecule antagonists of the estrogen related receptor signaling pathway with the pleiotropic PPARgamma coactivator (PGC) (AID 1224821; calls by dose curve)
In short: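 Cells engineered for PGC/ERR signalling (line from NTP) were plated 6 h at 37 C/5% CO2, then exposed to DMSO-dissolved compound for 18 h at 37 C. Luciferase activity was read by One-Glo luminescence after 30 min at room temperature.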
On the % scale 0 is the no-effect control and ±100 the full control effect.

CCCOC(OCCC)OCCC
inactive: Potency [1] | outcome [2] | Potency [3] | Potency [4] | Potency [5] | outcome [6] | outcome [7] | Potency [8] | outcome [9]

Cc1c(I)c(=O)n(-c2ccccc2)n1C
inactive: Potency [1] | outcome [2] | Potency [3] | Potency [4] | Potency [5] | outcome [6] | outcome [7] | Potency [8] | outcome [9] | Potency [10]

CCN1CCc2nc(N)oc2CC1
inactive: Potency [1] | outcome [2] | outcome [11] | outcome [12] | Potency [3] | Potency [13] | Potency [5] | outcome [6] | outcome [7] | Potency [10]

COc1ccc(OC)c(Cl)c1
inactive: Potency [1] | outcome [2] | outcome [14] | Potency [3] | Potency [13] | Potency [4] | Potency [5] | outcome [6] | Potency [15] | outcome [7] | Potency [8] | outcome [9] | Potency [10]

Cc1ccccc1OCC(O)CO (centres undefined)
inactive: Potency [1] | outcome [2] | Potency [3] | Potency [13] | Potency [4] | Potency [5] | outcome [6] | Potency [15] | outcome [7] | Potency [8] | outcome [9] | Potency [10]

CCCCCCCCCCCCCC
inactive: Potency [1] | outcome [2] | Potency [3] | Potency [13] | Potency [4] | Potency [5] | outcome [6] | Potency [15] | outcome [7] | Potency [8] | outcome [9] | Potency [10]

BrCc1cccc(Oc2ccccc2)c1
inactive: outcome [2] | outcome [16] | outcome [14] | Potency [17] | Potency [3] | Potency [4] | Potency [5] | outcome [6] | outcome [7] | Potency [8] | outcome [9] | Potency [10]

C[Si](C)(C)C
inactive: Potency [1] | outcome [2] | Potency [3] | Potency [13] | Potency [5] | outcome [6] | Potency [15] | outcome [7] | Potency [8] | outcome [9] | Potency [10]

CCCCC(CC)COCCO (centres undefined)
inactive: Potency [1] | outcome [2] | Potency [3] | Potency [13] | Potency [5] | outcome [6] | outcome [7] | Potency [8] | outcome [9] | Potency [10]

CCCCCCCC/C=C\CCCCCCCC(=O)OCCCC
inactive: activation [1] 2.43% [at 15.8 µM] | activity change, negative = cytotoxicity [2] 1.56% [at 15.8 µM] | activity change, negative = inhibition [13] -1.11% [at 23.6 µM] | viability change, negative = cytotoxic [4] -5.62% [at 19 µM] | activity change, negative = cytotoxicity [5] 3.28% [at 19 µM] | activity, negative = inhibition [6] 20.6% [at 19 µM] | activation [15] 0.178% [at 19 µM] | viability change, negative = cytotoxic [7] -2.58% [at 19 µM] | activation [9] -2.76% [at 19 µM] | activation [10] 1.53% [at 19 µM]

CC(C)(C)OC(=O)c1ccc(O)cc1
inactive: Potency [1] | outcome [2] | outcome [14] | Potency [3] | Potency [4] | Potency [5] | outcome [6] | outcome [7] | Potency [8] | outcome [9] | Potency [10]
active: Potency [13] 39.9 µM | Potency [15] 24.3 µM

COC(=O)CCCCCCCC(=O)OC
inactive: Potency [1] | outcome [2] | outcome [14] | Potency [3] | Potency [13] | Potency [4] | Potency [5] | outcome [6] | Potency [15] | outcome [7] | Potency [8] | outcome [9] | Potency [10]

COc1ccc2c(c1)C(=O)N(CCc1ccc(S(=O)(=O)NC(=O)NC3CCCCC3)cc1)C(=O)C2(C)C
inactive: Potency [1] | outcome [2] | Potency [17] | Potency [3] | Potency [4] | Potency [5] | Potency [15] | outcome [7] | Potency [10]

BrCCCCCBr
inactive: outcome [2] | outcome [16] | Potency [3] | Potency [13] | Potency [4] | Potency [5] | outcome [6] | Potency [15] | outcome [7] | Potency [8] | outcome [9] | Potency [10]

COC(=O)[C@@H]1[C@H]2C[C@H]3c4[nH]c5ccccc5c4CCN3C[C@@H]2CC[C@@H]1O
inactive: outcome [2] | outcome [16] | outcome [11] | outcome [18] | outcome [19] | outcome [12] | Potency [13] | Potency [4] | Potency [5] | outcome [6] | outcome [7] | Potency [8] | outcome [9] | Potency [10]

COc1cc2c(cc1OC)[C@@H]1CC(=O)[C@@H](CC(C)C)CN1CC2
inactive: outcome [2] | outcome [16] | Potency [3] | Potency [4] | Potency [5] | outcome [6] | Potency [15] | outcome [7] | Potency [10]
